Laboratory results taken from PubChem BioAssay (EPA / NIEHS).
Results filed as inconclusive are left out. Activity calls are given as the source filed them. Rule for the calls: active = hit-call score of the fitted dose curve at least 0.9, where 1 is the maximum; inconclusive = response in the unintended direction; inactive = score below 0.9.

read-out: Broad substrate specificity ATP-binding cassette transporter ABCG2 (Homo sapiens) (UniProt Q9UNQ0); experiment: CLD_ABCG2_6hr: CellzDirect (CLD) Gene Expression Assay for ABC Transporter (ABCG2) at 6 hours (AID 2283660)
Description: CLD_6hr is a cell-based, multiplexed-readout assay that uses hepatocyte, a human liver primary cell, with measurements taken at 6 hours after chemical dosing in a 96-well plate.CLD_ABCG2_6hr is one of 16 assay component(s) measured or calculated from the CLD_6hr assay. It is designed to make measurements of mRNA induction, a form of inducible reporter, as detected with chemiluminescence signals by Quantitative Nuclease Protection Assay (qNPA) technology.Data from the assay component CLD_ABCG2_6hr was analyzed at the endpoint, CLD_ABCG2_6hr, in the positive analysis fitting direction relative to DMSO as the negative control and baseline of activity. Using a type of inducible reporter, gain-of-signal activity can be used to understand changes in the reporter gene as they relate to the gene ABCG2. Furthermore, this assay endpoint can be referred to as a primary readout. To generalize the intended target to other relatable targets, this assay endpoint is annotated to the transporter intended target family, where subfamily is ABC transporter.
Human hepatocyte cultures were treated daily for two consecutive days with fresh dosing solutions containing appropriate concentrations of the 320 ToxCast chemicals (chemical identities were blinded to CellzDirect and other ToxCast collaborators), vehicle control (0.2% DMSO), and positive control inducers as summarized in Table 1. Due to the large number of treatment groups and chemicals examined, the ToxCast chemicals were divided into two groups (spanning two independent cultures of hepatocytes from separate donor preparations (Hu778: ToxCast plates 1 and 2; Hu776: ToxCast plates 3 and 4). Each preparation of human hepatocyte cultures was treated with respective vehicle control, medium only control, set of six positive controls/reference chemicals for the five hepatic receptor pathways, and a subset of eight of the ToxCast chemicals (indoxacarb, pyrithiobac-sodium, norflurazon, cyhalofop-butyl, methomyl, thiram, acetochlor, and propiconazole). These replicate data, coupled with internal replicates designed within the blinded ToxCast chemical library, provided additional data to evaluate interindividual differences between hepatocyte preparations and their potential impact on chemical profiles.Cell morphology and integrity were evaluated using phase-contrast microscopy as an indicator of hepatocyte cell health (Tyson & Green, 1987). Cultures for each treatment group (i.e., media, vehicle [0.2% DMSO], positive control inducers [multiple concentrations], and the ToxCast chemicals [multiple concentrations]) were observed and cell morphology was assessed relative to vehicle control cultures at each harvest time point (0, 6, 24, or 48 h). […] Images were evaluated at the conclusion of the study to assess changes in cell integrity and account for the effects of chemical exposure on uncharacteristic changes in concentration-dependent gene expression profiles. The results from these determinations of apparent cytotoxicity were annotated (yes/no) alongside the corresponding qNPA data for reference.At the conclusion of each treatment period, hepatocyte cultures (96-well) were washed with 1 volume of HBSS, lysed by addition of 25 ul ArrayPlate lysis buffer (HTG, Tucson, AZ), and 70 ul/well of Denaturation Oil, denatured by incubation at 95C for 10 min, and frozen at approximately -70C until analysis by nuclease protection assay (qNPA) (Roberts et al., 2007). For qNPA analysis, cell lysates were thawed at 50C for approximately 30 min, qNPA probes were added, and samples were incubated at 95C for 10 min to begin the detection process by denaturing the target RNA, dissociating the duplexes and secondary structure hybridization. At the conclusion of the hybridization period, S1 nuclease reagent was added to each sample to digest all nonprotected nucleotides at 50C for 60-90 min. […]

Chain of Broad substrate specificity ATP-binding cassette transporter ABCG2 (Homo sapiens) (Q9UNQ0 whole entry, looked up): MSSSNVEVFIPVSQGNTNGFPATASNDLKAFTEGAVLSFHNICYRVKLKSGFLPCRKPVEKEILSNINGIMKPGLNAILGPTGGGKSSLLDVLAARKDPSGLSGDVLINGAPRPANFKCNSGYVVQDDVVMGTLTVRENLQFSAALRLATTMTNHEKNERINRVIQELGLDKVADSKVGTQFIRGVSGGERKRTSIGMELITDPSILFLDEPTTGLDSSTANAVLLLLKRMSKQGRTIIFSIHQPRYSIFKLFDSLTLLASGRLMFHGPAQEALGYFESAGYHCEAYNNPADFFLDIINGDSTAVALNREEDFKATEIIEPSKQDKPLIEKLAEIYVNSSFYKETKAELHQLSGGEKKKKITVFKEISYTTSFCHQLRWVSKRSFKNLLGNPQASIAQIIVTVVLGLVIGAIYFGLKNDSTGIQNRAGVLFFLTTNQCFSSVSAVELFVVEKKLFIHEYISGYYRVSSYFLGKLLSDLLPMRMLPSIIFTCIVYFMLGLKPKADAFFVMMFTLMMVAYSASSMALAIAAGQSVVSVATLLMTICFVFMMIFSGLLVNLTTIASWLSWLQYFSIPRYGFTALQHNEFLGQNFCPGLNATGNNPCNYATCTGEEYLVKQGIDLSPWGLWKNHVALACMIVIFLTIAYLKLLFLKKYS

Structure (SMILES)	outcome
COc1cc(Cl)c(OC)cc1Cl	inactive
Nc1c(Cl)c(F)nc(OCC(=O)O)c1Cl	inactive
CC1(C)CCC(=Cc2ccc(Cl)cc2)C1(O)Cn1cncn1 (stereo not given)	inactive
CCCN(CC)CC1COC2(CCC(C(C)(C)C)CC2)O1 (stereo not given)	inactive
OC(c1ccc(Cl)cc1)(c1ccc(Cl)cc1)C(Cl)(Cl)Cl	inactive
COc1ccc(-c2ccccc2)cc1NNC(=O)OC(C)C	inactive
CC(C)(C)C(=O)C(Oc1ccc(Cl)cc1)n1cncn1 (stereo not given)	inactive
CS(=O)(=O)c1ccc(C(=O)C2C(=O)CCCC2=O)c([N+](=O)[O-])c1	inactive
O=c1n(Cl)c(=O)n(Cl)c(=O)n1Cl	inactive
COP(=S)(OC)SCn1nnc2ccccc2c1=O	inactive
Nc1c(Cl)c(Cl)nc(C(=O)O)c1Cl	inactive
CCOP(=S)(OCC)Oc1nc(Cl)n(C(C)C)n1	inactive
CN=C=S	inactive
COCc1cnc(C2=NC(C)(C(C)C)C(=O)N2)c(C(=O)O)c1 (stereo not given)	inactive
Cc1nc(N(C)C)nc(OC(=O)N(C)C)c1C	inactive
O=C1C2CC=CCC2C(=O)N1SC(Cl)(Cl)Cl (stereo not given)	inactive
CCCC(=NOCC)C1=C(O)CC(CC(C)SCC)CC1=O (stereo not given)	inactive
COP(=O)(OC)O/C(C)=C/C(=O)N(C)C	inactive
C=CCOC(=O)C(C)(C)OC(=O)c1cc(-n2c(=O)cc(C(F)(F)F)n(C)c2=O)ccc1Cl	inactive
CCOc1cc(C(C)(C)C)ccc1C1COC(c2c(F)cccc2F)=N1 (stereo not given)	inactive

Structure (SMILES)	outcome
CCCCOCN(C(=O)CCl)c1c(CC)cccc1CC	inactive
Cc1ccc(N=CN(C)C=Nc2ccc(C)cc2C)c(C)c1	inactive
CC1(C)C(C=C(Cl)Cl)C1C(=O)OC(C#N)c1cccc(Oc2ccccc2)c1 (stereo not given)	inactive
Cc1cnc(C2=NC(C)(C(C)C)C(=O)N2)c(C(=O)O)c1 (stereo not given)	inactive
N#CN=C1SCCN1Cc1ccc(Cl)nc1	inactive
CCOc1nc(C(Cl)(Cl)Cl)ns1	inactive
Cc1c(COC(=O)[C@@H]2[C@H](/C=C(\Cl)C(F)(F)F)C2(C)C)cccc1-c1ccccc1	inactive
COC(=O)NS(=O)(=O)c1ccc(N)cc1	inactive
CCCCC(O)(Cn1cncn1)c1ccc(Cl)cc1Cl (stereo not given)	inactive
CC(C)NC(=O)N1CC(=O)N(c2cc(Cl)cc(Cl)c2)C1=O	inactive
CCOc1nc(F)cc2nc(S(=O)(=O)Nc3c(Cl)cccc3Cl)nn12	inactive
Clc1nc(Cl)nc(Nc2ccccc2Cl)n1	inactive
CO/N=C(/C1=NOCCO1)c1ccccc1Oc1ncnc(Oc2ccccc2Cl)c1F	inactive
COCC(C)N(C(=O)CCl)c1c(C)csc1C (stereo not given)	inactive
CC(C)C1(C)N=C(c2ncccc2C(=O)O)NC1=O (stereo not given)	inactive
CCOP(=O)(OCC)Oc1nc(Cl)c(Cl)cc1Cl	inactive
CC(C)N1C(=O)N(c2ccccc2)CSC1=NC(C)(C)C	inactive
Nc1cnn(-c2ccccc2)c(=O)c1Cl	inactive
CC(C)Nc1nc(Cl)nc(NC(C)C)n1	inactive
CC1(C)CON(Cc2ccccc2Cl)C1=O	inactive
